Rows were chosen to be rich in hits. Some 2.2% of all compounds tested hit in one or more screens of this group.
Abeta yeast res: A-beta toxicity reversal in yeast; yeast expressing A-beta42, growth rescue, OD600, 48 h; response scale: 0% DMSO, 100% iron-clioquinol control; Potency, µM (series often up to 46.1 µM), actives largely listed as activators; 410,000 compounds, 0.063% hits; AID 1347071; further: nearly all actives have a fitted effect of over 55% in size
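Yeast A-beta toxicity model in growth medium with pinned compounds, 48 h at 30 C; growth read as absorbance at 600 nm. Normalized to FeCl3/clioquinol equimolar mix (positive) and DMSO (negative).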
FUS suppressor: suppressors of FUS proteinopathy in yeast. S. cerevisiae FUS-expressing, growth rescue, OD600, 24 h. 390,000 compounds, 0.24% hits. Potency, µM (doses to about 76.6 µM), usual class: activators;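 further: plate controls were DMSO vehicle for no effect and reference control for full effect; nearly all actives have a fitted effect of over 55% in size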
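Quantitative HTS measuring growth restoration of FUS-toxic yeast. Galactose-induced cells (OD 0.005) were exposed 24hr at 30C to compounds at several concentrations, then absorbance at 600 nm was recorded.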
TDP43 rescue: TDP-43 toxicity inhibition in yeast; TDP-43 expressing yeast growth rescue, BacTiter-Glo, 24 h; Potency, µM (doses to about 46.1 µM), without a hit: at the highest dose growth rescue (activation), most hits filed as activators; 410,000 compounds, 1.8% hits; AID 652104; further: % of control where 0% means no effect; nearly all actives have a fitted effect of over 50% in size
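In this qHTS, compounds that restore growth of yeast expressing TDP-43 appear as activators. Cells (OD600=0.02, galactose medium, raffinose-pregrown) are incubated with compound 24 hr at 30 deg C and growth is quantified by BacTiter-Glo.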
aSyn yeast inh: alpha-synuclein toxicity inhibition in yeast; Yeast expressing alpha-synuclein, growth rescue, BacTiter-Glo, 24 h; Potency, µM (series often up to 46.1 µM), for the others: at the highest dose growth rescue (activation), hits mostly activators; 370,000 compounds, 0.14% hits; AID 652106; further: % of control where 0% means no effect; nearly all actives have a fitted effect of over 65% in size
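Galactose-induced alpha-syn yeast (OD600=0.02, raffinose-pregrown) + pinned cpd, 24 hr, 30 deg C; growth by BacTiter-Glo luminescence. Growth restoration scores as activation.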
ERG Ets-DNA blk: blocks human ERG Ets domain binding to DNA. P11308. fluorescence polarization, His-ERG Ets domain / labelled DNA. Potency, µM (highest dose often 76.9 µM), for the others: at the highest dose FP activity, negative = inhibition, usual class: inhibitors. 370,000 compounds, 0.028% hits. AID 624246; active means well fitted inhibition curve with a large enough effect in the polarisation, with a control signal flat; inconclusive means small, poorly fitted or top-dose-only effect, or effect the other way, or a change in a side signal; inactive means no such curve, though single readings can be large or run the other way; the % refers to the polarisation;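 further: polarization taken with two DNA probes labelled with fluorescein and Texas red; % of control where 0% means no effect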
Target sequence (P11308 whole entry, looked up, the tested form may be a part): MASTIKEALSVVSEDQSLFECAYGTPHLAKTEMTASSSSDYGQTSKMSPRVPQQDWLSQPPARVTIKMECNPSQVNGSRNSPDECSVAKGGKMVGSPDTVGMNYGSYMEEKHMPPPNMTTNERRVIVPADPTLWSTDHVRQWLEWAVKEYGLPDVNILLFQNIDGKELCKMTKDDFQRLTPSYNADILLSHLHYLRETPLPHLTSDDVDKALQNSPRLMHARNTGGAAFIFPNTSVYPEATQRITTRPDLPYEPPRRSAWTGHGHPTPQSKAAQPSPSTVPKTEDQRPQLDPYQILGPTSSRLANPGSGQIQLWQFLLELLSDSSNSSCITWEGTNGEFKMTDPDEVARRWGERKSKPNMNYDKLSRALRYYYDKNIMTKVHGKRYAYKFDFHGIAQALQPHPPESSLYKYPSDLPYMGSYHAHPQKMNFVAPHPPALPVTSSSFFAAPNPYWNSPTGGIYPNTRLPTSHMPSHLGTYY
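His-tagged ERG Ets domain (1 uM in the protein solution; 300mM KCl, 50mM Tris-HCl, 1mM EDTA, 1mM DTT, pH 7.5) received compound, then a probe mix of 5 nM fluorescein-DNA and 100nM Texas-615-DNA. Fluorescence polarization was read for both dyes.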
Mito fusion yeast: blocks mitochondrial division or promotes mitochondrial fusion; S. cerevisiae fusion-defective mutant growth rescue, CellTiterGlo 48 h; Potency, µM (highest dose often 46.1 µM), for inactives: at the highest dose growth rescue (activation), usual class: activators; 320,000 compounds, 0.23% hits; AID 485298; further: % of control where 0% means no effect; nearly all actives have a fitted effect of over 45% in size
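Growth-rescue viability read-out: after 48 h at the non-permissive 37C in glycerol/ethanol YPEG, yeast mitochondrial fusion mutants are measured by CellTiterGlo luminescence; compounds (23 nl pinned per well) restoring growth score as division inhibitors or fusion activators.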
Starred values were filed as active, the others as inactive; [ ] = remark or other dose. Unless noted, the call rests on the fitted dose curve; in most records, active means well fitted curve in the direction sought with a large enough effect; inconclusive means small, poorly fitted or top-dose-only effect, or another doubt; inactive means no such curve, though single readings can be large; an effect the other way counts as inactive or inconclusive. Potency means the concentration at half of the fitted maximal effect.

`CCc1ccc(NC(=O)CCCc2nnc3n(C(C)CC)c(=O)c4sccc4n23)cc1` (configuration not stated) gave Abeta yeast res inactive, FUS suppressor inactive, TDP43 rescue 9% and ERG Ets-DNA blk -1%.
Screening Cn1cccc1C(=O)N1CCN(c2cccc(C(F)(F)F)c2)CC1 returned Abeta yeast res inactive, FUS suppressor inactive, TDP43 rescue inconclusive, aSyn yeast inh 3%, ERG Ets-DNA blk -1% and Mito fusion yeast 4%.
For NC(=O)COc1ccc(/C=C2\C(=O)ON=C2c2ccccc2)cc1 the results were Abeta yeast res inactive, TDP43 rescue 22µM*, aSyn yeast inh 16µM*, ERG Ets-DNA blk -7%[15.4 µM] and Mito fusion yeast -6%.
CCOC(=O)CCCCCC(=O)Nc1ccc2c(c1)C(=O)N([C@@H](C)CO)C[C@H](C)[C@H](CN(C)C(=O)NC(C)C)OCCCC[C@H](C)O2 was read as Abeta yeast res inactive, FUS suppressor inconclusive, TDP43 rescue 17% and aSyn yeast inh 1%.
Screening COC1=C[C@H](C(=O)NCc2ccccn2)[C@@]2(C)Cc3ccccc3[C@H]2CC1=O returned FUS suppressor inactive.
Screening COc1ccc2nc(N(Cc3cccnc3)C(=O)C3CCCCC3)sc2c1 returned Abeta yeast res inactive, FUS suppressor inactive, TDP43 rescue 6.3µM* and ERG Ets-DNA blk -2%.
`O=C1c2[nH]nc(-c3ccccc3O)c2C(c2ccc(Cl)cc2)N1Cc1ccco1` (configuration not stated) gave Abeta yeast res inactive, FUS suppressor inactive, TDP43 rescue inconclusive and ERG Ets-DNA blk -10%.
For CC(C)(C)c1ccc(OCC(=O)NNC(=S)NC(=O)c2ccccc2[N+](=O)[O-])c(Br)c1 the results were Abeta yeast res inactive, FUS suppressor inactive, TDP43 rescue 18µM*, aSyn yeast inh inconclusive, ERG Ets-DNA blk 4% and Mito fusion yeast -10%.
CCOC(=O)[C@]12CCCC=C1N(CCC1=CCCCC1)C(=O)[C@H](CC(=O)NCc1cccc3ccccc13)C2 was read as Abeta yeast res inconclusive, FUS suppressor inactive, TDP43 rescue 35µM* and aSyn yeast inh 18%.
Oc1ccc(-c2nc3ccccc3s2)cc1 was read as Abeta yeast res inactive, FUS suppressor inactive, TDP43 rescue 35µM*, aSyn yeast inh -17%, ERG Ets-DNA blk -13% and Mito fusion yeast 7%.
Screening N#CC(C#N)=C1C(=O)N(CCN2CCCCC2)c2ccccc21 returned Abeta yeast res inactive, FUS suppressor 22µM*, TDP43 rescue -22%, aSyn yeast inh 13%, ERG Ets-DNA blk 25% and Mito fusion yeast 3%.
Screening Cc1[nH]c2ccccc2c1/C=N/Nc1ccc([N+](=O)[O-])cc1 returned Abeta yeast res inactive, FUS suppressor inactive, TDP43 rescue 2.8µM*, aSyn yeast inh 10%, ERG Ets-DNA blk -2% and Mito fusion yeast -1%.
Screening Cc1c(CCNC(=O)Cc2ccccc2)sc2nc(-c3ccc(F)cc3)nn12 returned Abeta yeast res inactive, FUS suppressor inactive, TDP43 rescue 10µM* and ERG Ets-DNA blk -5%.
CCCCCCCCN1C(=O)[C@H](CC(=O)N2CCN(C(=O)OCC)CC2)C[C@@]2(C(=O)OCC)CCCC=C12 was read as Abeta yeast res inactive, FUS suppressor inconclusive, TDP43 rescue 25µM* and aSyn yeast inh 0%.
For Cc1ccc(N2C(=O)C3C4C=CC(CNC(=S)Nc5ccc(F)cc5)(O4)C3C2=O)cc1 (configuration not stated) the results were Abeta yeast res inactive, FUS suppressor inactive, TDP43 rescue inconclusive, aSyn yeast inh -49%, ERG Ets-DNA blk 7% and Mito fusion yeast 1%.
Cc1ccc(-c2ccc(CN3C(CC(C)C)C(=O)N(Cc4cn(CCC5OCCO5)nn4)CCS3(=O)=O)cc2)cc1 (configuration not stated) was read as Abeta yeast res inactive, FUS suppressor inconclusive, TDP43 rescue 35µM* and aSyn yeast inh 18%.
COc1ccc(Oc2c(OC)cc([N+](=O)[O-])c3ncccc23)cc1 was read as Abeta yeast res inactive, FUS suppressor inactive, TDP43 rescue 35µM*, aSyn yeast inh 3% and ERG Ets-DNA blk 0%.
Screening CC(C)CCNc1nc2c(-c3ccccc3)nnn2c2ccccc12 returned Abeta yeast res inactive, FUS suppressor inactive, TDP43 rescue -4% and ERG Ets-DNA blk -5%.
For CN(N=O)c1ccc(/C=C/c2ccccc2)cc1 the results were aSyn yeast inh 5%.
Screening CC(C)(C)C(=O)Nc1ccc2c(c1)C(=O)C(=O)c1ccccc1-2 returned aSyn yeast inh -7%.
`O=C(Nc1nnc(-c2cccs2)o1)c1cccc(C(F)(F)F)c1` gave Abeta yeast res 6.3µM*, FUS suppressor inactive, TDP43 rescue 7.1µM*, aSyn yeast inh 3.2µM*, ERG Ets-DNA blk -4% and Mito fusion yeast 12%.
`Cc1cc(C)nc(SCC2COc3ccccc3O2)n1` (configuration not stated) gave Abeta yeast res inactive, FUS suppressor inactive, TDP43 rescue 14µM*, aSyn yeast inh 9%, ERG Ets-DNA blk -3% and Mito fusion yeast -2%.
`CC(C)(C)c1ccc(C(=O)NC(=S)NNC(=O)COc2ccccc2)cc1` gave Abeta yeast res inactive, FUS suppressor inactive, TDP43 rescue 13µM*, aSyn yeast inh inconclusive, ERG Ets-DNA blk 4% and Mito fusion yeast -4%.
For COCCCNC(=O)Cc1c(C)c2c(cc(C)c3c(C(C)(C)C)coc32)oc1=O the results were Abeta yeast res inactive, FUS suppressor 32µM*, TDP43 rescue 4%, aSyn yeast inh -1%, ERG Ets-DNA blk 0% and Mito fusion yeast inconclusive.
Screening O=C(c1ccccc1)N1CCCCC1CCN1CCCCC1 (configuration not stated) returned Abeta yeast res inactive, FUS suppressor inactive, TDP43 rescue 14% and ERG Ets-DNA blk -1%.
`Cc1ccc(C)c(N2CCN(C(=O)c3ccc4c(Cl)c5c(nc4c3)CCCC5)CC2)c1` gave Abeta yeast res inactive, FUS suppressor inconclusive, TDP43 rescue 35µM* and ERG Ets-DNA blk -2%.
`CCC(=O)N1CCN(c2ccc(Cl)cc2NC(=O)c2ccc3c(c2)OCCO3)CC1` gave Abeta yeast res inactive, FUS suppressor inconclusive, TDP43 rescue 25µM*, aSyn yeast inh 1%, ERG Ets-DNA blk -7% and Mito fusion yeast -7%.
For O=C(c1ccco1)N1CCN(c2ccc([N+](=O)[O-])cc2Cl)CC1 the results were Abeta yeast res inactive, FUS suppressor inactive, TDP43 rescue 14µM*, aSyn yeast inh 2%, ERG Ets-DNA blk 2% and Mito fusion yeast -3%.
